This is part of a sample that, as a whole, favours compounds with a hit. Of some 79,000 tested, about 15% had one in any assay. Cut-off read from the data, not from the text of the source: active = growth inhibition above about 70%; inactive = the rest.
What was measured:
[1] = NCI Yeast Anticancer Drug Screen. Data for the rad50 strain (AID 155);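 note: 0% = growth of vehicle-only cultures of the same strain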; settings: S. cerevisiae rad50 strain growth inhibition; at 50.0 µM; hits give high values
Procedure, shortened: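 Yeast carrying a defined DNA repair defect were exposed to test compounds, and growth was compared with vehicle-treated controls to give percent inhibition.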

[2] = NCI Yeast Anticancer Drug Screen. Data for the mec2-1 strain (AID 157); settings: S. cerevisiae mec2-1 strain, at 50.0 µM, hits give high values
Procedure, shortened: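 Growth inhibition is read against vehicle-treated controls after compound exposure of the mec2-1 yeast strain, which is defective in DNA damage repair or cell cycle control.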

[3] = NCI Yeast Anticancer Drug Screen. Data for the sgs1 mgt1 strain (AID 161);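 note: 0% = growth of cultures given vehicle only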; settings: S. cerevisiae sgs1 mgt1 strain, at 50.0 µM, hits give high values
Procedure, shortened: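 This yeast growth screen uses a strain with defined DNA-repair lesions; compound-treated growth is compared with vehicle-treated growth.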

[4] = NCI Yeast Anticancer Drug Screen. Data for the cln2 rad14 strain (AID 165);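 note: 0% = growth equal to vehicle treated cultures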; settings: S. cerevisiae cln2 rad14 strain, at 50.0 µM, hits give high values
Procedure, shortened: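 Growth inhibition, relative to vehicle-treated controls, is the read-out. The test organism is a yeast strain with defined genetic alterations, cln2 rad14.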

[5] = NCI Yeast Anticancer Drug Screen. Data for the bub3 strain (AID 167); settings: S. cerevisiae bub3 mutant strain, at 50.0 µM, hits give high values
Procedure, shortened: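 Compounds were applied to a genetically altered yeast strain carrying a cell-cycle control defect. Growth inhibition was scored against vehicle-treated controls.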

[6] = NCI Yeast Anticancer Drug Screen. Data for the mlh1 rad18 strain (AID 175); settings: S. cerevisiae mlh1 rad18 strain growth inhibition; at 50.0 µM; hits give high values
Procedure, shortened: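 Cells of a genetically altered yeast strain, deficient in DNA damage repair, were treated with compound. Their growth was then compared with that of vehicle-treated cultures to give inhibition.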

Measured: growth inhibition

CCOC(=O)C(CCCCC(CN(CC)CC)(C(=O)OCC)c1ccccc1)(CN(CC)CC)c1ccccc1 (stereo not given)
inactive: [1] 29.4% | [2] -10.2% | [3] 11.7% | [4] 0.65% | [5] 2% | [6] 12.3%

Cc1cccc(-c2cc(=O)c3c(C)ccnc3[nH]2)c1
inactive: [1] 10.3% | [2] -1% | [3] -0.85% | [4] -4.5% | [5] -3.3% | [6] -12.9%

COc1ccc(C(=O)/C=C/c2ccncc2)cc1OC
inactive: [1] 41.8% | [2] 38.4% | [3] 51.5% | [4] 5.55% | [5] 32.5% | [6] 36.9%

OCC(CO)(CO)COCC(CO)(CO)CO
inactive: [1] 8.5% | [2] -25.1% | [3] 6.75% | [4] 10% | [5] -12.3% | [6] 13.1%

CC(Oc1ccc(Br)cc1Br)C(=O)O (stereo not given)
inactive: [1] 4.1% | [2] -16.2% | [3] 1.2% | [4] 23.2% | [5] -14.5% | [6] 19.1%

CC(C)(C)c1ccc(P(=O)(O)C(C)(C)C)cc1
inactive: [1] -9.5% | [2] 5.9% | [3] -15.5% | [4] 35% | [5] 4.15% | [6] 6.95%

CN(CC(=O)NC(=O)c1ccccc1)c1ccccc1
inactive: [1] 4% | [2] -2% | [3] 8.85% | [4] -0.75% | [5] 11% | [6] 3.2%

CC(=O)OCC(=O)[C@H]1CC[C@@H]2[C@]1(C)CC=C1[C@]23C=C[C@]2(C[C@@H](OC(C)=O)CC[C@]12C)C1C(=O)OC(=O)C13 (stereo not given in full)
inactive: [1] -9.65% | [2] 3.4% | [3] -0.6% | [4] -8.35% | [5] 4.65% | [6] 26.9%

CCOC(=O)c1c(NC2=NCCC2)n[nH]c1N
inactive: [1] 7.05% | [2] 14.8% | [3] 15% | [4] 14.7% | [5] -18.6% | [6] 5.9%

COC(=O)[C@]1(C)CCC[C@]2(C)c3cc(Br)c(C(C)C)cc3CC[C@H]12
inactive: [1] -18.6% | [2] -9.25% | [3] -6.3% | [4] -44.5% | [5] -4.55% | [6] -1.8%

Nc1ccc(S(=O)(=O)N(CCO)CCO)cc1
inactive: [1] -2.65% | [2] -28.2% | [3] -20.9% | [4] -6.95% | [5] -18.8% | [6] -12.3%

O=C(S)C(=O)Cc1cn[nH]n1
inactive: [1] -3.95% | [2] -1.9% | [3] -4.5% | [4] 6.15% | [5] -7.25% | [6] -26.8%

COc1cc(CC(=O)O)ccc1O
inactive: [1] 11.8% | [2] -21.3% | [3] -26.7% | [4] -18.4% | [5] 1.45% | [6] -0.55%

N#CC(C#N)=C(N)/C(C#N)=C/c1ccc2ccccc2n1
inactive: [1] -0.25% | [2] -11.2% | [3] -5.75% | [4] 12.8% | [5] -5.45% | [6] -12.2%

COc1ccc(/C=C2\N=C(c3ccccc3)OC2=O)c(Cl)c1OC
inactive: [1] -9.35% | [2] -3.5% | [3] -25% | [4] 1.6% | [5] -5.25% | [6] -3%

O=C(O)CCC(CCC(=O)O)(C(=O)O)c1ccccc1
inactive: [1] -20.1% | [2] -6.5% | [3] -8.75% | [4] -42.1% | [5] -1.65% | [6] -7.8%

CCCC(CCC)C(=O)O
inactive: [1] -18% | [2] 3.45% | [3] -8.75% | [4] 7.9% | [5] -10.8% | [6] -1.05%

CCN(CC)C(C)(C)C(=O)/C=C/c1ccc(OC)cc1
inactive: [1] -11.6% | [2] -15.2% | [3] -33.3% | [4] 12.7% | [5] 9.65% | [6] -18.4%

Cc1ccccc1CCOC(=O)c1cc([N+](=O)[O-])cc([N+](=O)[O-])c1
inactive: [1] -19% | [2] 2.2% | [3] -10.9% | [4] 4.1% | [5] 5.45% | [6] -16.4%

CC1=C(C(=O)CC(=O)C(=O)Nc2ccc(C)cc2)Sc2ccccc2N1
inactive: [1] -7.35% | [2] 21.1% | [3] -16.4% | [4] 21.9% | [5] -9.1% | [6] -8.25%

Cc1ccc(S(=O)(=O)n2cnc(CC(NC(=O)C3CCC(=O)N3C(=O)OCc3ccccc3)C(=O)N3CCCC3C(=O)NN)c2)cc1 (stereo not given)
inactive: [1] -38.9% | [2] -43.1% | [3] -30.8% | [4] -9.95% | [5] -30.9% | [6] -18.2%

CC(=O)CC(C)=Nc1ccc([N+](=O)[O-])cc1
inactive: [1] 1.75% | [2] -3.9% | [3] -6.7% | [4] -34.5% | [5] -16.6% | [6] 2.3%

CC1CCC2c3c([nH]c4ccccc34)C3C(=O)N(C4CCCCC4)C(=O)C3C2C1 (stereo not given)
inactive: [1] 5.65% | [2] 0.25% | [3] 1.8% | [4] 3.05% | [5] 4.1% | [6] 2.25%

O=C(c1ccc(Cl)cc1)N(C(=S)N1CCN(c2ccccn2)CC1)C1CCCCC1
inactive: [1] 4.5% | [2] 13.7% | [3] 15.3% | [4] 6.85% | [5] -16.6% | [6] 19.4%

CCOC1CSc2ccccc2C(c2ccccc2)=N1 (stereo not given)
inactive: [1] 9.9% | [2] -1.4% | [3] 0.25% | [4] 10.6% | [5] 14.7% | [6] 6.75%

CC(=O)C1=C2CCC3C(CCC4CC(O)CCC43C)C2CC1 (stereo not given)
inactive: [1] -3.95% | [2] -3.35% | [3] 10.9% | [4] -9.45% | [5] -8% | [6] 11.2%

Nc1cc2c(C3OC(CO)C(O)C3O)[nH]nc2c(=S)[nH]1 (stereo not given)
inactive: [1] 40.8% | [2] 7.05% | [3] 15.5% | [4] 20.4% | [5] 8.15% | [6] 24.1%

Cn1cc(N=P(c2ccccc2)(c2ccccc2)c2ccccc2)c(=O)n(C)c1=O
inactive: [1] -5.8% | [2] 4.15% | [3] -11.1% | [4] 1.35% | [5] -2.15% | [6] 5.55%

CNC(=O)OCCC(OC(=O)NC)C1CCC2C3CCC4CC(OC(=O)c5ccccc5)CCC4(C)C3CCC12C (stereo not given)
inactive: [1] 37% | [2] 1.7% | [3] 4.9% | [4] 23.3% | [5] -4% | [6] 8.8%

O=[N+]([O-])c1ccc(N/N=C2\C=CCCC2)c([N+](=O)[O-])c1
inactive: [1] -0.95% | [2] -11.9% | [3] -13% | [4] 15.3% | [5] -12.6% | [6] 17.1%

O=C(c1ccc(F)cc1)c1ccc([N+](=O)[O-])cc1
inactive: [1] 8.85% | [2] 8.1% | [3] -1.7% | [4] -19.9% | [5] -14.1% | [6] 12.1%

c1ccc(CNc2cnccn2)cc1
inactive: [1] -20.5% | [2] 10.7% | [3] -7.75% | [4] -22.1% | [5] -3.7% | [6] -4.95%

CC1=NN(C(=O)c2ccc(Cl)cc2)C(=O)/C1=C/c1ccco1
inactive: [1] -8.85% | [2] -28.9% | [3] -22.6% | [4] 9.25% | [5] -2.7% | [6] -24.1%

O=C(O)CCCc1ccccc1[N+](=O)[O-]
inactive: [1] -16.7% | [2] -41.8% | [3] -6.4% | [4] -2.35% | [5] -18.9% | [6] -19.8%

CCN(CC)C(=O)c1ccc(O)c(OC)c1
inactive: [1] 17.7% | [2] 17% | [3] 7.3% | [4] 7.65% | [5] -7.3% | [6] -4.3%

From PubChem BioAssay (NCI)
